Assay results taken from PubChem BioAssay.
Results filed as inconclusive are left out. Calls of active or inactive are those of the source.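 How the source made its calls, unless noted: active means GFP signal, as percent of the solvent control, above the screen mean plus 3 SD, about 149; inconclusive means no reading because the compound's own fluorescence upset strain identification; inactive means the rest.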

Tests used:
[1] = rapamycin-like changes in RPL19A-GFP expression – cell-based, S. cerevisiae, multiplex flow cytometry, primary screen (AID 1862; in the data active means percent of DMSO control GFP below about 86%;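 further: lower values mimic rapamycin by blocking the RPL19A rise seen in DMSO cells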); conditions: S. cerevisiae RPL19A-GFP strain, flow cytometry fluorescence, 3 h; at 10 µM; stronger effect = lower value
[2] = TOR pathway GLN3 branch reporter MEP2-GFP changes – S. cerevisiae, multiplex flow cytometry, primary screen (AID 1867;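 active means GFP response, as percent of the DMSO control, above the screen-wide mean plus 3 SD, about 139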;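 further: median GFP channel fluorescence of barcode-gated MEP2-GFP cells measured by flow cytometry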); conditions: S. cerevisiae MEP2-GFP strain, 3 h, at 10 µM, stronger effect = higher value, 100% means same as DMSO wells
[3] = TOR pathway RTG branch CIT2 reporter changes – S. cerevisiae, GFP fusion, multiplex flow cytometry, primary screen (AID 1870;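 active means percent response above a set limit, the screen-wide mean plus 3 SD, cut at about 130% in these data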;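 further: barcoded CIT2-GFP strain pooled with four other GFP strains with rapamycin as positive control; median GFP fluorescence per well over plate mean of DMSO wells so 100% = DMSO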); conditions: S. cerevisiae CIT2-GFP expression, 3 h, at 10 µM, stronger effect = higher value
[4] = TOR pathway LAP4-GFP level changes – S. cerevisiae, multiplex flow cytometry, primary screen (AID 1873); conditions: S. cerevisiae LAP4-GFP expression, 3 h, at 10 µM, stronger effect = higher value
[5] = yeast AGP1-GFP level changes, GLN3 branch – cell-based, multiplex flow cytometry, S. cerevisiae, primary screen (AID 1887;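 active means GFP signal above the screen-wide mean plus 3 SD, that is over about 124.5% of the solvent control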;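 further: AGP1-GFP fusion strain of S. cerevisiae within a five-strain barcoded multiplex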); conditions: 3 h, at 10 µM, stronger effect = higher value
[6] = reduced mouse 2C T cell binding to pMHC/ICAM-1 vesicles – MLPCN validation set, flow cytometry, LFA-1/ICAM-1 modulator project, pilot screen (AID 2523;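 active means response below a set limit, under 55% cells CD8-positive and vesicle-bound, and CD8 cells' 90th-percentile brightness under 279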;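 on vesicle binding response: mean PE anti-B7-1 fluorescence of CD8+ cells relative to row control; 100% = QL9-loaded vesicles with DMSO vehicle in the same plate row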); conditions: 2C mouse CD8+ T cells, at 7 µM, stronger effect = lower value; double positive events: measured here: CD8+/vesicle+ event percentage
[7] = molecular target: Integrin beta-1 (Homo sapiens) + Integrin alpha-4 (Homo sapiens) (UniProt P13612+P05556); experiment: alpha4beta1 integrin LIBS antibody binding reduction – U937 cells, HUTS-21 mAb, flow cytometry, validation set, VLA-4 allosteric modulator project, pilot screen (AID 2674;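 active means inhibition above 50%, about 3 SD of the validation set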;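 further: antibody binding induced by the VLA-4 ligand LDV present at three times its Kd; 0% = LDV ligand with antibody and no compound and 100% = antibody without LDV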); conditions: HUTS-21 LIBS mAb binding, at 6.7 µM, stronger effect = higher value, binding induced by LDV ligand
[8] = calorie-restriction mimetic ROS inhibitors, yeast – validation compound set, pilot screen (AID 2706;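 active means superoxide response below 65% of plate, a cut near 3 SD across the whole screen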;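 further: yeast exposed to compound for one week at 30 degrees C before staining; 100% = mean of all compound wells on the same plate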); conditions: S. cerevisiae aging, superoxide DHE fluorescence; at 10 µM; stronger effect = lower value
[9] = molecular target: Beta-adrenergic receptor kinase 1 (Homo sapiens) (UniProt P25098); experiment: GRK2 binders displacing RNA aptamer, biochemical, validation, human GRK2, bead flow cytometry (AID 488806;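 active means aptamer binding inhibition above 30%, about 3 SD of noise from non-fluorescent compounds; inactive means inhibition at or below 30%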); conditions: bead-bound GRK2, FAM-aptamer displacement, at 10 µM, stronger effect = higher value
[10] = molecular target: Beta-2 adrenergic receptor (Homo sapiens) (UniProt P07550); experiment: agonist-induced loss of surface beta2AR – cell-based, FAP fluorogen, flow cytometry, validation set, pilot screen (AID 504459;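 active means percent response above 42, roughly 3 SD of non-fluorescent test compounds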;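 further: agonist-driven loss of surface beta2AR via internalization measured by FAP dye flow cytometry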); conditions: Am2.2-beta2AR cells, at 10 µM, stronger effect = higher value
[11] = molecular target: AP-2 complex subunit beta (Homo sapiens) (UniProt P63010); experiment: beta-arrestin/AP2 interaction blockers – biochemical, validation set, GST-AP2 beads, flow cytometry, pilot screen (AID 504541;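 active means inhibition above 54%, about 3 SD of non-fluorescent compounds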;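 further: AP2 carries R879A mutation and is captured from E. coli lysate; bead-bound FITC arrestin peptide fluorescence measuring arrestin peptide binding to AP2; 0% = DMSO wells and 100% = excess unlabeled arrestin peptide control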); conditions: FITC arrestin peptide, at 10 µM, stronger effect = higher value, AP2 beta2 appendage fragment, R879A mutant
[12] = cytosolic pH regulators acting via V-ATPase – S. cerevisiae, pHLuorin, HTS validation (AID 504600; in the data active means response above about 15%;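 further: plate controls were DMSO for no effect and reference compound for full effect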); conditions: V-ATPase proton transport, at 10 µM, stronger effect = higher value
[13] = tested on: anti-desmoglein-3 scFv antibody binding to human DSG3; experiment: blockers of pathogenic pemphigus antibody–desmoglein-3 binding – biochemical, validation compound set, bead-based, flow cytometry, pilot screen (AID 588368;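 active means binding below the plate cutoff, the plate median minus 3 SD, with a reading above zero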;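 further: signal is the median channel fluorescence of bead-bound GFP antibody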); conditions: Protein G beads, DSG3-Fc, scFv-GFP binding, at 10 µM, stronger effect = lower value
[14] = Nile Red efflux blockade in pump-expressing yeast – validation compound set, multiplex, phenotypic, pilot screen (AID 588506;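 active means efflux inhibition above 0.42, the validation set average plus 4 SD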;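 further: Nile Red retained in cells so higher fluorescence means more efflux inhibition; 0 = negative control wells and 1 = enniatin B 25 µM full block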); conditions: S. cerevisiae pump-expressing triplex, Nile Red efflux flow cytometry; at 10 µM; stronger effect = higher value; the pumps come from Candida albicans
[15] = molecular target: ATP-binding cassette sub-family B member 6 (Homo sapiens) (UniProt Q9NP58); experiment: blockers of ABCB6-driven porphyrin uptake – K562-ABCB6 cells, flow cytometry, validation set, pilot screen (AID 588550;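 active means inhibition above the screen-wide mean plus 3 SD, about 51%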;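 further: 0% = DMSO wells and 100% = benzethonium chloride 70 µM positive control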); conditions: K562-ABCB6 porphyrin accumulation, 1 h, at 10 µM, stronger effect = higher value
[16] = AML differentiation inducers, ER-HoxA9 marrow cells – cell-based, GFP/MAC1 double positive, flow cytometry, validation set, primary screen (AID 588685;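 active means differentiation response of at least 50%, scaled between solvent and reference control, from cells with both markers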;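 further: compound exposure lasts four days before antibody staining and flow analysis; 0% = DMSO wells and 100% = 5 µM fulvestrant positive control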); conditions: stronger effect = higher value, normalized: vehicle 0, fulvestrant 100

Sequence of AP-2 complex subunit beta (Homo sapiens) (P63010 whole entry, looked up, the tested form may be a part, one chain of several): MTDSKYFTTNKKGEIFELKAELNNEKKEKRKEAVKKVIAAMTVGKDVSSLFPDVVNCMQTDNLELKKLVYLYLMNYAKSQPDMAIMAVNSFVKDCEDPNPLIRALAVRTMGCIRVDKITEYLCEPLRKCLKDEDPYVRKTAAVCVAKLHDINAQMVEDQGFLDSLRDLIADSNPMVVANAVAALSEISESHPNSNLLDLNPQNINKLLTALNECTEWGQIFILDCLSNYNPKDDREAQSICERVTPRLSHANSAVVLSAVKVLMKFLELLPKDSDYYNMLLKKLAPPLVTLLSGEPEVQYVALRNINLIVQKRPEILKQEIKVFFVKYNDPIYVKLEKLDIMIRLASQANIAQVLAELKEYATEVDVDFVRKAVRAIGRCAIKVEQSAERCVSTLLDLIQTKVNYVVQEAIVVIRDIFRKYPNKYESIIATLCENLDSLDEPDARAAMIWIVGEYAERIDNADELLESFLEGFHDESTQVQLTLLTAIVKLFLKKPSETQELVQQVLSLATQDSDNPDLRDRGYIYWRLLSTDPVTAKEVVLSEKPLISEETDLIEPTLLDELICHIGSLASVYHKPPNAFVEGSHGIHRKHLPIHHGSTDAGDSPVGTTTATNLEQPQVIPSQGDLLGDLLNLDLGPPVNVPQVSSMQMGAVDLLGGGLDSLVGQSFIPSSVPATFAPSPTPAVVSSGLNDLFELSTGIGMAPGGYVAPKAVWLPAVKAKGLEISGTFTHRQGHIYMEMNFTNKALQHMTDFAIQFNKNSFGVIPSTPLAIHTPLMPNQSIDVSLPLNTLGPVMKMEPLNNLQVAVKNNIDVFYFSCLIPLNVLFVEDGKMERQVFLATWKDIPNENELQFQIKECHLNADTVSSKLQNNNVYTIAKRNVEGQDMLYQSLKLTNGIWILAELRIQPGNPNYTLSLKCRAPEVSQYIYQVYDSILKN
Sequence of Beta-2 adrenergic receptor (Homo sapiens) (P07550 whole entry, looked up): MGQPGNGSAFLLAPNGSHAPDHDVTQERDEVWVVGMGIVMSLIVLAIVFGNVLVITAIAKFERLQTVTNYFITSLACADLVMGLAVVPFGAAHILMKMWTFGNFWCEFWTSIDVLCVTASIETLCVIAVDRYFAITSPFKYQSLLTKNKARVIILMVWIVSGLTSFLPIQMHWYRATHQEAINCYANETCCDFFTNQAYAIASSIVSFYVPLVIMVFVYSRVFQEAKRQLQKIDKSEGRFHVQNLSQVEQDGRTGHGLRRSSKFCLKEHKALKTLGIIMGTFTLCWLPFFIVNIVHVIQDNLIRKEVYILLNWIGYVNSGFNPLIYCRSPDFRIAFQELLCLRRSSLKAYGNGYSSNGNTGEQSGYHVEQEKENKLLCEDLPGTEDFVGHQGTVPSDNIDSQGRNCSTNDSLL
Sequence of ATP-binding cassette sub-family B member 6 (Homo sapiens) (Q9NP58 whole entry, looked up): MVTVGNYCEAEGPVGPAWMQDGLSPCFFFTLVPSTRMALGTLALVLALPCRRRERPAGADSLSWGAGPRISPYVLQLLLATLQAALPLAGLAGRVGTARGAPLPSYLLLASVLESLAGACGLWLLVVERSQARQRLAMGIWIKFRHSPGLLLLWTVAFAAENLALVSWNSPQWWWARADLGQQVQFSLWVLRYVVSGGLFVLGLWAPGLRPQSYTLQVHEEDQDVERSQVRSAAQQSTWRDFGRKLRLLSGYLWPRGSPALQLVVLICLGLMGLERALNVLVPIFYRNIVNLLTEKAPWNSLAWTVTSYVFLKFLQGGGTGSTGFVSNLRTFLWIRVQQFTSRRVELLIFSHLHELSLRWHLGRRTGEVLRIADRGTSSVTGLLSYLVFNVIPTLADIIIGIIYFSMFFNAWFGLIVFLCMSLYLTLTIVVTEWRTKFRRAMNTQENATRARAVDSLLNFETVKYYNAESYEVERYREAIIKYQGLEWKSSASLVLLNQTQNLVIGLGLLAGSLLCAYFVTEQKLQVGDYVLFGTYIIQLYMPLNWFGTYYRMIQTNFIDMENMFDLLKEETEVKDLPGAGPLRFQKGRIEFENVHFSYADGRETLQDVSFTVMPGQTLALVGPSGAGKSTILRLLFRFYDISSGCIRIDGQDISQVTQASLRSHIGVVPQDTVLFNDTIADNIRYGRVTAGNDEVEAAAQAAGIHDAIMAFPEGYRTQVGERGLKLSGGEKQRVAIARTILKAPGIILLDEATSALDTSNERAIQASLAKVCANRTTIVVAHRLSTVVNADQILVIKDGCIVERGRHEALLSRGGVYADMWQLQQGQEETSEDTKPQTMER
Sequence of Integrin beta-1 (Homo sapiens) + Integrin alpha-4 (Homo sapiens) (P05556 whole entry, looked up): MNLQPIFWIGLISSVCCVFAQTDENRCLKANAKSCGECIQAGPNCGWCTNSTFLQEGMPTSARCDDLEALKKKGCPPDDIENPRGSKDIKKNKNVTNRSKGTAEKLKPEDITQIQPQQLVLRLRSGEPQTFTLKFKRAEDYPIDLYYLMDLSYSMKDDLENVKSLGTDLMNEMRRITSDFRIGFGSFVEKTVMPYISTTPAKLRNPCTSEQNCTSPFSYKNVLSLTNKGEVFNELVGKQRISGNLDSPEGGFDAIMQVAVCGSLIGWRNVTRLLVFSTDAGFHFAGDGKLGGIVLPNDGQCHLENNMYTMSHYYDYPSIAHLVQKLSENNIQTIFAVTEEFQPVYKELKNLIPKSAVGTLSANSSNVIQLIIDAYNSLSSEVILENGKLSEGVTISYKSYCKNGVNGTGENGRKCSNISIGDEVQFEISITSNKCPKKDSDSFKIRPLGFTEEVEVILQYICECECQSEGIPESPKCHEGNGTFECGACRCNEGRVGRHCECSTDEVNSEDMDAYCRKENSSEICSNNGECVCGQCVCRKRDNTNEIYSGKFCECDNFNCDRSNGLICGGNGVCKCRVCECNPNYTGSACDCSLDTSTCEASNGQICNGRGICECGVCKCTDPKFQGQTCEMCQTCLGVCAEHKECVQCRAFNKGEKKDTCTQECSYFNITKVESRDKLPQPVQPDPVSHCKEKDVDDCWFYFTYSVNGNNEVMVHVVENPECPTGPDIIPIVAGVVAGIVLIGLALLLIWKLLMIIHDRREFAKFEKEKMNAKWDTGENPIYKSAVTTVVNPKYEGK
Sequence of Integrin beta-1 (Homo sapiens) + Integrin alpha-4 (Homo sapiens) (P13612 whole entry, looked up): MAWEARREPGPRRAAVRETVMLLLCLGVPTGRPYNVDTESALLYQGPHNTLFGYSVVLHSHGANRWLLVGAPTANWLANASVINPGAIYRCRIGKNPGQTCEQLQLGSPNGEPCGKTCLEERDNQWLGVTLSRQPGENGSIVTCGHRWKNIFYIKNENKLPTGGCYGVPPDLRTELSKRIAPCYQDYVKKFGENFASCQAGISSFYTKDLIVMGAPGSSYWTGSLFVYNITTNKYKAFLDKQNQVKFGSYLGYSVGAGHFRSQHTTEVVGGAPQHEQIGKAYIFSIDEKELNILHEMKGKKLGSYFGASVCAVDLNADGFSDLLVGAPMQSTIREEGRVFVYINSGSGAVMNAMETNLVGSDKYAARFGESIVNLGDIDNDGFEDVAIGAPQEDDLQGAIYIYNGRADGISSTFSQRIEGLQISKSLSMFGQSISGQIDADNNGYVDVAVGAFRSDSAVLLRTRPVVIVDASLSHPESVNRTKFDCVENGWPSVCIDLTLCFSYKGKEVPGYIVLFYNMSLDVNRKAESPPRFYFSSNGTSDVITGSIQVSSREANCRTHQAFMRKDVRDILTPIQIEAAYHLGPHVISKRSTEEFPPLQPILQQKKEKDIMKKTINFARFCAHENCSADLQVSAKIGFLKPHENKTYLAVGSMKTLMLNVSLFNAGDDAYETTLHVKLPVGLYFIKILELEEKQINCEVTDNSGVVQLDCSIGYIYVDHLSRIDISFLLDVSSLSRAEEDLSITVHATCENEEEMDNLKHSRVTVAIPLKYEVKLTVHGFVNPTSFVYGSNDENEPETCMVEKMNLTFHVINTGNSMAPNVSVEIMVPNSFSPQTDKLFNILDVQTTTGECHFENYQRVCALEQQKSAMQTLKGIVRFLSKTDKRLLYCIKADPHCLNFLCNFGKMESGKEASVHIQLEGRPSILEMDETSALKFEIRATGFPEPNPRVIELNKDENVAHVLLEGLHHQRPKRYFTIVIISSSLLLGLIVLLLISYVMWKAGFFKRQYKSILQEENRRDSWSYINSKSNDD
Sequence of Beta-adrenergic receptor kinase 1 (Homo sapiens) (P25098 whole entry, looked up): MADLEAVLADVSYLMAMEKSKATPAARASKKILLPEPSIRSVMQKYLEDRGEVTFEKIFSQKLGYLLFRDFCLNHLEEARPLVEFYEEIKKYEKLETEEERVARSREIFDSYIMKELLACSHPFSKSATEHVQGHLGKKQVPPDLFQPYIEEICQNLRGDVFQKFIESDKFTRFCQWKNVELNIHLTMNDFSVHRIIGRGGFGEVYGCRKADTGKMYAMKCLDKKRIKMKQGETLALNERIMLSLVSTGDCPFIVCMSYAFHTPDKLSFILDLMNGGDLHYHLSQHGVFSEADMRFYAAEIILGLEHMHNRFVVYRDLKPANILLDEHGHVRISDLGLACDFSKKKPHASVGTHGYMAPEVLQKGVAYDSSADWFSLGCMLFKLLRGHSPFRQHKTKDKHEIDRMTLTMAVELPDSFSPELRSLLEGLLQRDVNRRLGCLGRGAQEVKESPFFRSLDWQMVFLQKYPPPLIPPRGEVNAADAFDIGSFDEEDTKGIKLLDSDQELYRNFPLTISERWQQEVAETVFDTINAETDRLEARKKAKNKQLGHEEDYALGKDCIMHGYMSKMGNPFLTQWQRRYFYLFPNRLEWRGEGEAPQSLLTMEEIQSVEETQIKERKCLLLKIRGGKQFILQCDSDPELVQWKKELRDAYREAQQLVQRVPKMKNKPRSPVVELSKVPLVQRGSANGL

SMILES	percent of DMSO control GFP [1]	GFP response vs DMSO [2]	percent response of DMSO control [3]	GFP response vs DMSO [4]	GFP response, % of DMSO [5]	double positive events [6] [%]	vesicle binding response [6]	inhibition [7]	superoxide response (% of plate) [8]	aptamer binding inhibition [9]	response [10]	inhibition [11]	response [12]	binding (% of control) [13]	efflux inhibition (fraction of control) [14]	inhibition [15]	differentiation response [16]
Cc1nc2cc3ccccc3cc2c(=O)[nH]1	102% (inactive)	106% (inactive)	101% (inactive)	104% (inactive)	96.6% (inactive)	60.4	160% (inactive)	-26.1% (inactive)	104% (inactive)	6% (inactive)	9.81% (inactive)	-19.1% (inactive)	1.08% (inactive)	98% (inactive)	0.07 (inactive)	-9% (inactive)	-2.64% (inactive)
CC(NC(=O)c1ccc(N2CCNCC2)c([N+](=O)[O-])c1)C12CC3CC(CC(C3)C1)C2 (stereo not drawn)	92.8% (inactive)	111% (inactive)	101% (inactive)	114% (inactive)	92.6% (inactive)	56.9	87.2% (inactive)	9.13% (inactive)	101% (inactive)	-1% (inactive)	-1.73% (inactive)	-4.72% (inactive)	0.8% (inactive)	98.2% (inactive)	-0.1 (inactive)	7% (inactive)	-23.2% (inactive)
COC(=O)C1=C(C)N(Cc2ccco2)C(=O)/C1=C\c1ccc([N+](=O)[O-])cc1	102% (inactive)	103% (inactive)	97.8% (inactive)	95.3% (inactive)	96.2% (inactive)	66.2	232% (inactive)	-274% (inactive)	112% (inactive)	-4% (inactive)	15.1% (inactive)	43.9% (inactive)	-6.06% (inactive)	205% (inactive)	0.18 (inactive)	-55% (inactive)	42.3% (inactive)
Cc1ccccc1C(=O)NCC(=O)O	103% (inactive)	107% (inactive)	103% (inactive)	93.7% (inactive)	105% (inactive)	61.4	130% (inactive)	0.25% (inactive)	102% (inactive)	5% (inactive)	2.69% (inactive)	-5.73% (inactive)	109% (active)	103% (inactive)	0.31 (inactive)	-7% (inactive)	-13.3% (inactive)
CCN1CCN(C(=S)c2ccc(OC)cc2)CC1	101% (inactive)	99.6% (inactive)	109% (inactive)	76% (inactive)	92.6% (inactive)	62.5	183% (inactive)	-4.52% (inactive)	106% (inactive)	2% (inactive)	11.6% (inactive)	-10.4% (inactive)	19.2% (active)	101% (inactive)	-0.21 (inactive)	9% (inactive)	-20% (inactive)
Cc1cc(=O)[nH]c(=S)[nH]1	97% (inactive)	109% (inactive)	106% (inactive)	79.2% (inactive)	96.6% (inactive)	64.4	223% (inactive)	12.3% (inactive)	113% (inactive)	-9% (inactive)	-11.1% (inactive)	-0.05% (inactive)	0.42% (inactive)	104% (inactive)	0.12 (inactive)	12% (inactive)	0.82% (inactive)
OC12CCCCC1C(c1ccc3c(c1)OCO3)N(Cc1cccc(F)c1)CC2 (stereo not drawn)	103% (inactive)	90.9% (inactive)	113% (inactive)	94% (inactive)	101% (inactive)	61.7	234% (inactive)	-5.64% (inactive)	97.9% (inactive)	3% (inactive)	-6.32% (inactive)	7.03% (inactive)	-0.75% (inactive)	104% (inactive)	-0.01 (inactive)	0% (inactive)	-10.5% (inactive)
CN(C)CCOCCOc1ccc(Cl)cc1Br	93.7% (inactive)	119% (inactive)	101% (inactive)	77% (inactive)	90.3% (inactive)	47.1	160% (inactive)	-2.27% (inactive)	97.8% (inactive)	-6% (inactive)	-10% (inactive)	-6.43% (inactive)	1.08% (inactive)	105% (inactive)	0.09 (inactive)	4% (inactive)	13.1% (inactive)
CCN(CC)CCNC(=O)c1cc(Cl)c(N)cc1OC	105% (inactive)	107% (inactive)	89.6% (inactive)	92% (inactive)	99.7% (inactive)	63.2	204% (inactive)	-28.5% (inactive)	104% (inactive)	5% (inactive)	2.1% (inactive)	23.4% (inactive)	-4.6% (inactive)	100% (inactive)	-0.1 (inactive)	-10% (inactive)	7.09% (inactive)
